# Results published in PubChem BioAssay (NCI).
# Compounds without any hit were thinned out: in the full panel of roughly 83,000, 20% have a hit.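 Cell lines were cultured in 96-well plates, exposed to a single compound concentration, and assessed for percent growth 48 hours later.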 Values without a mark were called inactive. Active and inactive are the calls of the source. Rule for the calls: active = growth percent below 10; inactive = the rest.
# Test system: COLO 205 colon
# Test: NCI-60 one-dose screen, 48 h (100 = growth as untreated, 0 = no growth, -100 = all killed)
# Conditions: 10 µM unless noted
row,SMILES,growth
1,O=C(Nc1ccc(N2CCNCC2)cc1)c1[nH]ncc1Nc1cc(Oc2ccccc2)ncn1,-49.1% (active)
2,CS(=O)(=O)Nc1ccc(C(=O)NC(C(=O)NO)c2ccc(-c3cccc(F)c3)cc2)cc1 (centres undefined),109%
3,CC[C@]1(O)C[C@@H]2CN(CCc3c([nH]c4ccccc34)[C@@](C(=O)OC)(c3cc4c(cc3OC)N(C)[C@H]3[C@@](O)(C(=O)OC)[C@H](OC(C)=O)[C@]5(CC)C=CCN6CC[C@]43[C@@H]65)C2)C1,-10.8% (active)
4,O=C(CN1C(=O)/C(=C\c2ccc(Cl)cc2)SC1=S)Nc1ncc(Cc2ccc(Cl)cc2)s1,110%
5,CCCCC(O)(c1ccc(Cl)cc1)C(CN1CCOCC1)c1ccc(Cl)cc1 (centres undefined),100%
6,O=C(Nc1ccc(C23CC4CC(CC(c5ccccc5)(C4)C2)C3)cc1)c1cccs1,91.4%
7,O=C(COc1cc(O)c2c(=O)cc(-c3ccccc3)oc2c1)Nc1ccccc1,108%
8,COc1cc(C(=O)Nc2ccc(-c3nc4ccccc4[nH]3)cc2)cc(OC)c1OC,44.6%
9,COC(=O)[C@@H]1CCCN1C(=O)[C@H]1CCCN1C(=O)[C@@H](Cc1c[nH]c2ccccc12)NC(=S)Nc1cc(C(F)(F)F)cc(C(F)(F)F)c1,22%
10,O=C(CCc1nnc2sc(-c3ccc(Cl)cc3Cl)nn12)c1nc2ncccc2[nH]1,-32.5% (active)
11,O=Cc1cc2ccccc2nc1Nc1nccs1,69.7%
12,O=C(CCc1nnc2sc(Cc3ccccc3Cl)nn12)c1nc2ncccc2[nH]1,109%
13,NS(=O)(=O)c1ccc(CCN=C=S)cc1,-36.7% (active)
14,CCOc1cc(Cl)c(C(C)NC(=O)c2cccc(OC)c2)cc1OCC (centres undefined),-84.8% (active)
15,CN1CCN(Cc2ccc(C(=O)Nc3cncc(C#Cc4cnc5cccnn45)c3)cc2C(F)(F)F)CC1,39.3%
16,COc1ccc2c(c1)C=C1CSCC3=Cc4cc(OC)ccc4OC13O2,3.24% (active)
17,CN1CCN(Cc2ccc(NC(=O)c3cncc(C#Cc4nc(N)nc5[nH]ncc45)c3)cc2C(F)(F)F)CC1,21.6%
18,COc1cc(C(=O)O/N=C(\N)Cc2cccc3ccccc23)cc(OC)c1OC,-92.6% (active)
19,Nc1nc(-c2cnccn2)nn1-c1nc2ccccc2s1,111%
20,COC(=O)C1=C(C)NC(C)=C(C(=O)OC)C(N2C(=O)CCC2=O)C1 (centres undefined),114%
21,COc1ccc(Br)c(/C=C2\SC(=Nc3ccc(O)cc3)NC2=O)c1,102%
22,COc1ccc(Cn2c(Br)c3c(c2Br)-c2nc(NC(=O)c4ccc(OC)cc4)sc2CC3)cc1,103%
23,Nc1ncnc(N)c1NC(=O)c1ccc(OCc2ccccc2)cc1,103%
24,CCOc1ccc(-c2nonc2NC(=O)c2cccc(C)c2)cc1OCC,36.8%
